Activity calls are given as the source filed them.

Test [1] relates to Human papillomavirus type 1a protein E7 (residues 44-93). Description: small molecules binding HPV E7 44-93 – biochemical, small-molecule microarray, residues 44-93, 635 nm fluorescence, primary screen (AID 1108).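 Further: E7 fragment applied at 1 µg/mL in TBST for 1 h at 4 C; score combines spot fluorescence with its signal to noise ratio.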 The settings on record: fluorescence 635 nm, higher = more signal.
A short description of test [2]: hepatitis C replication reporter changes, two-sided – Huh7 cells, luciferase reporter, HCV replication inhibitor project, primary screen (AID 1109).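 Further: huh7 hepatoma cells harbouring a luciferase neomycin HCV replicon reporter; luciferase luminescence as measure of HCV replicon replication; test concentration not given here.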 The following applies: Huh7 HCV replicon luciferase reporter, 48 h; higher = more signal. A general note: A reporter such as luciferase makes a cellular process visible.
The target in test [3] is Left-right determination factor 2 (Homo sapiens) (UniProt O00292). Description: small molecules binding LEFTY2 protein – biochemical, small-molecule microarray, 635 nm fluorescence scan, primary screen (AID 1110). The settings on record: higher = more signal.
Test [4] addresses Calmodulin-1 (Homo sapiens) (UniProt P0DP23). Description: small molecules binding calmodulin-1 with EGTA – biochemical, small-molecule microarray, Cy5-labelled CALM1, profiling panel (AID 1111).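 Further: labelled calmodulin applied in Tris saline Tween buffer holding calcium plus EGTA and DTT.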 The following applies: Cy5-CALM1 binding fluorescence, higher = more signal.
For test [5] the target is unchanged. Nature of the test: small molecules binding Ca-loaded calmodulin-1 – biochemical, small-molecule microarray, Cy5-labelled CALM1, plus calcium, artefact control for SMM control-protein annotation, profiling panel (AID 1112).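 Further: score merges spot fluorescence with signal to noise from triplicate slides.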 The following applies: Cy5-CALM1 binding fluorescence, higher = more signal.
Test [6] in a line: probe aWnt5a binding to arrayed compounds – biochemical, biotinylated probe, 635/667 nm fluorescence, primary screen (AID 1113).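 Further: score merges 667 nm fluorescence intensity with signal-to-noise per printed feature.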 The following applies: small-molecule microarray, higher = more signal.
A short description of test [7]: probe aShh binding to arrayed compounds – biochemical, biotinylated probe, 635/667 nm fluorescence, primary screen (AID 1114).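 Further: probe is biotin-labelled aShh protein from a stem cell growth factor screen; measures binding of labelled protein to compounds printed on the slide; score merges feature fluorescence at 667 nm with signal-to-noise.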 The settings on record: small-molecule microarray, higher = more signal.
Test [8] can be described thus: probe aNog binding to arrayed compounds – biochemical, biotinylated probe, 635/667 nm fluorescence, primary screen (AID 1115).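 Further: probe is biotinylated aNog protein used at 0.15 µg/mL for 1 h at 4 C; z-score combines 667 nm fluorescence of each spot with its signal to noise.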 The following applies: small-molecule microarray, higher = more signal.
In test [9] the target is Torsin-1A-interacting protein 1 (Homo sapiens) (UniProt Q5JTV8). Description: compound microarray binding of lysate hLAP1 – cell lysate, small-molecule microarray, COS7 lysate, 635/667 nm fluorescence, primary screen (AID 1116). The following applies: 635 nm fluorescence, higher = more signal.
For test [10], the target named is Alpha-bungarotoxin (Bungarus multicinctus) (UniProt P60615). Nature of the test: compounds binding labelled alpha-BTX control protein – biochemical, small-molecule microarray, Alexa647 label, 635/667 nm fluorescence, artefact control for SMM control protein annotation, profiling panel (AID 1117). The settings on record: alpha-BTX-A647 binding fluorescence, higher = more signal.

In another test the target is Albumin (Bos taurus) (UniProt P02769). Nature of the test: compounds binding labelled BSA control protein – biochemical, small-molecule microarray, Alexa647 label, 635/667 nm fluorescence, artefact control for SMM control protein annotation, profiling panel (AID 1118).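 Further: score merges 667 nm emission intensity and signal-to-noise per printed compound spot.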 The following applies: BSA-A647 binding, fluorescence 635 nm, higher = more signal.
Test [11] can be described thus: probe aXIP binding to arrayed compounds – biochemical, NeuroSMM set, 635/667 nm fluorescence, primary screen (AID 1119).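 Further: probe is the protein aXip251-270 applied at 1 µg/mL to compound-printed slides; binding of probe to printed compounds measured as 667 nm fluorescence plus signal to noise.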 The settings on record: small-molecule microarray, higher = more signal, called active from +8 up or from −8 down.
Test [12] is described as follows: probe aNOTCH3 binding on compound microarray – biochemical, small-molecule microarray, 635/667 nm fluorescence, primary screen (AID 1120).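 Further: probe is a biotin-tagged antibody raised against NOTCH3 rather than NOTCH3 protein; score merges spot fluorescence near 667 nm with spot signal to noise.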 The following applies: higher = more signal.
Test [13] can be described thus: probe aNOTCH2 binding on compound microarray – biochemical, small-molecule microarray, 635/667 nm fluorescence, primary screen (AID 1121).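 Further: score merges feature fluorescence read at 667 nm with its signal to noise.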 The following applies: higher = more signal.
The target of test [14] is Carbonic anhydrase 2 (Homo sapiens) (UniProt P00918). Nature of the test: compounds binding carbonic anhydrase 2 – biochemical, small-molecule microarray, Alexa647-labelled CAII, profiling panel (AID 1122). The settings on record: CAII-A647 binding fluorescence, higher = more signal.
A short description of test [15]: COS7 lysate on small-molecule microarray, probe aHis, 635 nm (AID 1123).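 Further: z-score combines 667nm fluorescence intensity with signal-to-noise per printed compound spot.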 The following applies: COS7 cell lysate, fluorescence, higher = more signal.
A short description of test [16]: probe aLAP1 signal on lysate-treated microarray – cell lysate, small-molecule microarray, COS7 lysate, primary screen (AID 1124).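 Further: lysate comes from COS7 cells expressing LAP1 and is applied at 0.3 µg/mL; score merges spot fluorescence near 667 nm with signal-to-noise over triplicate slides.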 The following applies: probe aLAP1, fluorescence, higher = more signal.
The subject of a further test is Sam68 (KHDRBS1). Nature of the test: compounds binding KHDRBS1 protein – biochemical, small-molecule microarray, 635 nm fluorescence, primary screen (AID 1125).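 Further: score merges 667 nm channel intensity with signal to noise over triplicate slides.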 The following applies: higher = more signal.
Test [17] has as its system Chordin-like protein 2 (CHRDL2). Description: compounds binding chordin-like 2 – biochemical, small-molecule microarray, 635 nm fluorescence, primary screen (AID 1126).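 Further: printed compound slides probed with Chrdl2 protein at 4 µg/mL for 1 h at 4 C; score merges 667 nm emission intensity with signal to noise over three replicate slides.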 The settings on record: fluorescence 635 nm, higher = more signal.
For test [18], the target named is Concanavalin-A (Canavalia ensiformis) (UniProt P02866). Nature of the test: compounds binding concanavalin A lectin – biochemical, small-molecule microarray, Alexa647 label, 635 nm, artefact control for SMM control protein annotation, primary screen (AID 1127).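 Further: z combines 667 nm emission intensity with signal-to-noise across three replicate slides.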 The settings on record: ConA-A647 binding fluorescence, higher = more signal.
Sequence of Concanavalin-A (Canavalia ensiformis) (P02866 whole entry, looked up): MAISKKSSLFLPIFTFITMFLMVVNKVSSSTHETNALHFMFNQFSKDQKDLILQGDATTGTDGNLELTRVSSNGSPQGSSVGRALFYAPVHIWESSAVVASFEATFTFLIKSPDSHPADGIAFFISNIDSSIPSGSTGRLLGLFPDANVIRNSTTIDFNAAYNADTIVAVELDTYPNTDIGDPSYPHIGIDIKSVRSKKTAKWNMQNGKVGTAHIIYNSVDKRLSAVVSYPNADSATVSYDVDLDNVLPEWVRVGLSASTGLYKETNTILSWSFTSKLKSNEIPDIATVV

Sequence of Alpha-bungarotoxin (Bungarus multicinctus) (P60615 whole entry, looked up): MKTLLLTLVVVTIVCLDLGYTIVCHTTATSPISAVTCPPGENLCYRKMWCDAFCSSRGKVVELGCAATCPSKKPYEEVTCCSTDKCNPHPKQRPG
Sequence of Torsin-1A-interacting protein 1 (Homo sapiens) (Q5JTV8 whole entry, looked up): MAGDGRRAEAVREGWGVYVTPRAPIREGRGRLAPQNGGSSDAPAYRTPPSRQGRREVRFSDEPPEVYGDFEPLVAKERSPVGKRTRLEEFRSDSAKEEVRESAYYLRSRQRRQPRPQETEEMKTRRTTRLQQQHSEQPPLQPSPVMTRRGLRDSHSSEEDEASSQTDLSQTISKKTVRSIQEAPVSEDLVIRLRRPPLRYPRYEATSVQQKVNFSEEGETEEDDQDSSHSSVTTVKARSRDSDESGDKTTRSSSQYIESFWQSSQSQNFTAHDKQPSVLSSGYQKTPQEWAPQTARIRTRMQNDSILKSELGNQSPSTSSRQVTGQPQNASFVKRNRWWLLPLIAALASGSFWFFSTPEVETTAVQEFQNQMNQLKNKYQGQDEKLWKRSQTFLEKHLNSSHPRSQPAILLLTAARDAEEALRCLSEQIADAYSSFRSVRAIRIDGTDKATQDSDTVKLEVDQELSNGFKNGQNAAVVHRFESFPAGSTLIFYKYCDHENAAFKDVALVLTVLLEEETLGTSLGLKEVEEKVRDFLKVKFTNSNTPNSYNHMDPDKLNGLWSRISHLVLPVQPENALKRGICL
Sequence of Albumin (Bos taurus) (P02769 whole entry, looked up): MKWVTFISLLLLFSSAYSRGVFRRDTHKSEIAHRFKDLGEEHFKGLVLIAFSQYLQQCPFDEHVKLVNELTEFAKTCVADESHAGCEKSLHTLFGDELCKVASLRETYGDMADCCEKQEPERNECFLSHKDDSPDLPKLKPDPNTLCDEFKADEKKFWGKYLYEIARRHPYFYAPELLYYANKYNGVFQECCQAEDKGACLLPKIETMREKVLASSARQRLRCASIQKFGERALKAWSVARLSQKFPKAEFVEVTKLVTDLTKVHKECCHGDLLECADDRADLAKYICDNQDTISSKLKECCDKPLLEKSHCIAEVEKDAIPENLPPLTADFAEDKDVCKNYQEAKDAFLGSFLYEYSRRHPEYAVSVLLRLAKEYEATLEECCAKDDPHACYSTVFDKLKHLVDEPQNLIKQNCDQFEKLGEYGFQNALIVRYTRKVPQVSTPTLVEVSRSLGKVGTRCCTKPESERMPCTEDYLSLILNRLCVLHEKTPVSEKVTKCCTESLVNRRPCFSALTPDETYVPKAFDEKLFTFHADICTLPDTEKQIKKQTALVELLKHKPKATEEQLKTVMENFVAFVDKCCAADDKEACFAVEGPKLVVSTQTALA
Sequence of Left-right determination factor 2 (Homo sapiens) (O00292 whole entry, looked up): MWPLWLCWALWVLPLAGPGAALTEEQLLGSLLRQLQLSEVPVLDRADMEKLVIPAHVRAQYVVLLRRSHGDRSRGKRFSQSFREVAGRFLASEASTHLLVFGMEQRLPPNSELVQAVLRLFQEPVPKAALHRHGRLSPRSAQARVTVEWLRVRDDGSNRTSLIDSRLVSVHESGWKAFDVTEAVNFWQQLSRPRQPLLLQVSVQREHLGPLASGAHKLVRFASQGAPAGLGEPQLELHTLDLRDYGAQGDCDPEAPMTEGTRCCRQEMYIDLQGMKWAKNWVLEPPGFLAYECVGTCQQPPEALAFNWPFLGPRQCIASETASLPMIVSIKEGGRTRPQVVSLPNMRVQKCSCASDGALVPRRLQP

Consider `COC(=O)[C@@]1(Cc2ccc(F)cc2)[C@H]2c3cc(C(=O)N4CCCC4)n(Cc4ccc(C)o4)c3C[C@H]2CN1C(=O)c1ccccc1`, for which the composite z-score in test [1] is 1.4; in test [3], -0.699; in test [4] it was 1.48; in [5], 0.558; in test [6] it was 0.319; in test [7], 0.862. Moreover, the composite z-score in test [8] was -0.632; in test [9], 0.11; in test [10], 0.948; with Albumin (Bos taurus) it was 0.469; in test [12], 0.28; in test [13], 0.354. The composite z-score in [14] was 0.546; in [15], 1.95; in test [16] it was 0.137; in the test with Sam68 (KHDRBS1) it was -0.459; in test [17], -0.549; in test [18] it was 0.851. In addition, in test [2], the z-score was -2.32. The composite Z-score in test [11] was 0.157 (inactive).
`CC(C)C[C@@H]1NC(=O)[C@@H]2C[C@H](C(=O)NCCCCCN)[C@H](c3cccc(OCCO)c3)N2C1=O`: the composite z-score in [1] is 0.828; in [3], 0.197; in [4], 1.36; in test [5], 0.615; in [6], -0.0896; in test [7] it was -0.153. For the same compound, the composite z-score in test [8] was -0.282; in test [9] it was 1.36; in test [10], 0.417; with Albumin (Bos taurus) it was 1.02; in test [12] it was 0.0992; in test [13], -0.17. Moreover, the composite z-score in [14] was found to be 0.813; in [15], 1.03; in test [16], 1.16; with Sam68 (KHDRBS1) it was 0.839; in test [17], 0.0186; in [18], 1.2. The same compound yielded a z-score in [2] of -0.352. Moreover, the composite Z-score in test [11] was 0.425 (inactive).
For the compound `COCCCN1C(=O)[C@@]2(Cc3ccccc31)c1ccccc1C(=O)N(Cc1ccccc1C(F)(F)F)[C@H]2c1ccc(CO)cc1`, the composite z-score was 0.898 in [1]; 0.33 in test [3]; -0.47 in test [4]; -0.206 in [5]; 0.439 in test [6]; -0.243 in test [7]. Also, the composite z-score is 1.79 in test [8]; 0.094 in test [9]; 0.33 in [10]; -0.857 with Albumin (Bos taurus); -0.401 in [12]; 0.402 in test [13]. In addition, the composite z-score in [14] is 0.138; in [15], -0.176; in test [16], -0.395; in the test with Sam68 (KHDRBS1) it was 1; in test [17], 1.09; in test [18], 0.961. The z-score in [2] is -0.311. Also, in [11], the composite Z-score was 0.225 (inactive).
For the compound `COc1ccc(C(O)C2C=CC3C(=O)N(c4ccccc4)C(=O)C3N2Nc2ccccc2F)cc1OCc1ccccc1` (stereo not given), the composite z-score was 1.4 in test [1]; -0.477 in test [3]; 2.15 in test [4]; 0.983 in test [5]; 0.108 in test [6]; 0.232 in test [7]. The composite z-score in [8] was -0.115; in test [9], 1.2; in test [10], 1.55; with Albumin (Bos taurus) it was 1.01; in test [12] it was 0.837; in test [13], 0.114. Moreover, the composite z-score in test [14] was 0.51; in test [15], 2.04; in test [16], -0.0892; with Sam68 (KHDRBS1) it was 1.31; in [17], -0.175; in [18], 1.13. In test [2], this compound yielded a z-score of -0.0689. The composite Z-score in test [11] was 1.22 (inactive).
Turning to `C#CCN(CC1=CCCCC1)[C@H](c1ccccc1Br)[C@@H](O)Cc1ccccc1`, the composite z-score in [1] is -0.0413; in test [3], -1.07; in test [4], -0.929; in [5], -0.568; in [6], -0.118; in test [7], 0.108. Besides, the composite z-score was -0.368 in test [8]; 0.632 in test [9]; 0.92 in [10]; 0.306 with Albumin (Bos taurus); -0.344 in test [12]; -0.177 in [13]. In addition, the composite z-score in [14] was 0.345; in [15], 0.545; in [16], 0.0773; in the test on Sam68 (KHDRBS1), 0.516; in test [17], -0.882; in test [18] it was -0.679. Also, in test [2], the z-score is -2.33. Moreover, in [11], the composite Z-score was -0.356 (inactive).
`CCOC(=O)[C@H]1C/C=C/C[C@H](C(=O)OCC)C(=O)O[C@H]2[C@@H](OC)O[C@H](CO)[C@@H](OC(=O)Nc3cccc(F)c3)[C@@H]2OC1=O`: the composite z-score was 1.14 in test [1]; -0.169 in test [3]; -0.192 in [4]; -0.273 in test [5]; -0.0243 in test [6]; 0.0818 in [7]. Besides, the composite z-score came to 1.93 in test [8]; 0.556 in [9]; 0.729 in test [10]; 0.407 in the test with Albumin (Bos taurus); 1.06 in [12]; 0.0593 in test [13]. Besides, the composite z-score is 0.66 in test [14]; 1.86 in test [15]; 0.903 in test [16]; 1.19 with Sam68 (KHDRBS1); 0.306 in test [17]; 0.189 in test [18]. The z-score in test [2] is -3.56. Besides, the composite Z-score in test [11] was 0.46 (inactive).
